Reference: PubChem BioAssay (EPA / NIEHS)
Calls of active or inactive are those of the source. The calls were made as follows: active = hit-call score of the fitted dose curve at least 0.9, where 1 is the maximum; inactive = score below 0.9.

What was measured:
[1] = BSK_hDFCGF_SRB: Viability Assessment in the BioMAP Diversity Plus: hDFCGF Assay (AID 2283061); details: primary human foreskin fibroblasts;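 also: cells exposed to compound for 24 h before the read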
Procedure, shortened: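 Human foreskin primary fibroblasts were treated with compound and assessed 24 h after dosing. Total protein was measured by sulforhodamine B staining (0.1% SRB after 10% TCA fixation, 560 nm read) as a cytotoxicity marker, with bidirectional fitting against DMSO baseline.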

[2] = read-out: TIMP metallopeptidase inhibitor 1 (TIMP1), TIMP1 (gene 7076); experiment: BSK_hDFCGF_TIMP1: BioMAP Diversity Plus: hDFCGF Assay for TIMP metallopeptidase inhibitor 1 (TIMP1) Biomarker Activity (AID 2283062); details: primary human foreskin fibroblasts; actives raise or lower the signal
Procedure, shortened: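 Primary human foreskin fibroblasts in the hDFCGF system were dosed with compound for 24 h, then TIMP-1 was measured by ELISA. Activity was fitted bidirectionally relative to DMSO control; parallel SRB staining assessed cytotoxicity.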

[3] = read-out: Monokine induced gamma interferon (MIG), CXCL9 (gene 4283); experiment: BSK_hDFCGF_MIG: BioMAP Diversity Plus: hDFCGF Assay for Monokine induced gamma interferon (MIG) Biomarker Activity (AID 2283063); details: primary human foreskin fibroblasts; actives raise or lower the signal
Procedure, shortened: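 ELISA read-out of MIG from primary human dermal fibroblasts 24 h post-dosing. Gain or loss of signal fitted bidirectionally, DMSO as baseline.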

[4] = read-out: Matrix Metallopeptidase 1 (MMP1), MMP1 (gene 4312); experiment: BSK_hDFCGF_MMP1: BioMAP Diversity Plus: hDFCGF Assay for Matrix Metallopeptidase 1 (MMP1) Biomarker Activity (AID 2283064); details: primary human foreskin fibroblasts; actives raise or lower the signal
Procedure, shortened: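 MMP1 levels quantified by ELISA 24 h after dosing human dermal fibroblast cultures, with parallel SRB total-protein staining for overt cytotoxicity. Data fitted in both directions against DMSO baseline.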

[5] = read-out: Vascular cell adhesion molecule 1 (VCAM1), VCAM1 (gene 7412); experiment: BSK_hDFCGF_VCAM1: BioMAP Diversity Plus: hDFCGF Assay for Vascular cell adhesion molecule 1 (VCAM1) Biomarker Activity (AID 2283065); details: primary human foreskin fibroblasts; actives raise or lower the signal;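 as to AC50: VCAM-1 protein level quantified by ELISA after 24 h chemical exposure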
Procedure, shortened: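 Primary human foreskin fibroblasts (hDFCGF system) were dosed with chemical and VCAM-1 was measured by ELISA 24 h later. Bidirectional curve fitting used DMSO as negative control and activity baseline.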

[6] = read-out: Plasminogen activator inhibitor-1 (PAI1), SERPINE1 (gene 5054); experiment: BSK_hDFCGF_PAI1: BioMAP Diversity Plus: hDFCGF Assay for Plasminogen activator inhibitor-1 (PAI1) Biomarker Activity (AID 2283066); details: primary human foreskin fibroblasts; actives raise or lower the signal
Procedure, shortened: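 ELISA readout of PAI-1 from primary human skin fibroblast cultures, 24 h after compound addition. Gain or loss of signal was fitted bidirectionally against DMSO baseline.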

[7] = read-out: Intercellular Adhesion Molecule 1 (ICAM1), ICAM1 (gene 3383); experiment: BSK_KF3CT_ICAM1: BioMAP Diversity Plus: KF3CT Assay for Intercellular Adhesion Molecule 1 (ICAM1) Biomarker Activity (AID 2283067); details: primary human keratinocytes with fibroblasts; actives raise or lower the signal
Procedure, shortened: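 Human keratinocyte plus foreskin fibroblast primary co-culture was exposed to chemical for 24 h. ICAM-1 was then quantified by ELISA, and the data were fit bidirectionally against DMSO as the negative control and baseline.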

[8] = read-out: Interferon-gamma inducible Protein 10 (IP10), CXCL10 (gene 3627); experiment: BSK_KF3CT_IP10: BioMAP Diversity Plus: KF3CT Assay for Interferon-gamma inducible Protein 10 (IP10) Biomarker Activity (AID 2283068); details: primary human keratinocytes with fibroblasts; actives raise or lower the signal
Procedure, shortened: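 ELISA read-out of IP-10 after 24 h chemical dosing of human skin primary co-culture (keratinocytes, foreskin fibroblasts). Gain or loss of signal relative to DMSO, bidirectional curve fit.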

[9] = BSK_KF3CT_SRB: Viability Assessment in the BioMAP Diversity Plus: KF3CT Assay (AID 2283069); details: primary human keratinocytes with fibroblasts
Procedure, shortened: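 Cytotoxicity was gauged by SRB staining (0.1% SRB, 10% TCA fixation, 560 nm) of parallel cultures at 24 h. The cells were primary human skin keratinocytes co-cultured with fibroblasts, and activity was fitted in both directions against DMSO.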

[10] = read-out: Interleukin-1 alpha (IL1a), IL1A (gene 3552); experiment: BSK_KF3CT_IL1a: BioMAP Diversity Plus: KF3CT Assay for Interleukin-1 alpha (IL1a) Biomarker Activity (AID 2283070); details: primary human keratinocytes with fibroblasts; actives raise or lower the signal
Procedure, shortened: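 IL-1a was detected by ELISA 24 h after chemical treatment of a co-culture of human skin keratinocytes and foreskin fibroblasts. Gain or loss of signal was fitted against the DMSO baseline.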

[11] = read-out: TIMP metallopeptidase inhibitor 2 (TIMP2), TIMP2 (gene 7077); experiment: BSK_KF3CT_TIMP2: BioMAP Diversity Plus: KF3CT Assay for TIMP metallopeptidase inhibitor 2 (TIMP2) Biomarker Activity (AID 2283071); details: primary human keratinocytes with fibroblasts; actives raise or lower the signal
Procedure, shortened: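 ELISA readout of TIMP-2 in keratinocyte plus foreskin fibroblast co-cultures (human skin primary cells), 24 h post-dose. Gain or loss of signal fitted relative to DMSO.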

[12] = read-out: Transforming growth factor beta 1 (TGFb1), TGFB1 (gene 7040); experiment: BSK_KF3CT_TGFb1: BioMAP Diversity Plus: KF3CT Assay for Transforming growth factor beta 1 (TGFb1) Biomarker Activity (AID 2283072); details: primary human keratinocytes with fibroblasts; actives raise or lower the signal
Procedure, shortened: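 Read-out: ELISA for TGF-b1 in keratinocyte/foreskin fibroblast human skin co-culture, 24 h after dosing; bidirectional curve fit vs DMSO baseline; gain or loss of signal scored.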

[13] = read-out: C-C motif chemokine 2 (Homo sapiens) (UniProt P13500); experiment: BSK_KF3CT_MCP1: BioMAP Diversity Plus: KF3CT Assay for Monocyte Chemoattractant Protein 1 (MCP1/CCL2) Biomarker Activity (AID 2283073); details: primary human keratinocytes with fibroblasts; actives raise or lower the signal
Procedure, shortened: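 Human keratinocyte plus foreskin fibroblast primary co-culture exposed to chemical for 24 h. MCP-1 levels measured by ELISA. Bidirectional curve fitting relative to DMSO negative control as baseline.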

[14] = read-out: Matrix Metallopeptidase 9 (MMP9), MMP9 (gene 4318); experiment: BSK_KF3CT_MMP9: BioMAP Diversity Plus: KF3CT Assay for Matrix Metallopeptidase 9 (MMP9) Biomarker Activity (AID 2283074); details: primary human keratinocytes with fibroblasts; actives raise or lower the signal;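 also: MMP9 protein level quantified by ELISA in the co-culture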
Procedure, shortened: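 MMP-9 quantified by ELISA after 24 h chemical treatment of primary human skin keratinocyte/fibroblast co-cultures; gain or loss fitted against DMSO, with parallel SRB staining (0.1% SRB, 560 nm) for overt cytotoxicity.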

[15] = read-out: urokinase plasminogen activator (uPA), PLAU (gene 5328); experiment: BSK_KF3CT_uPA: BioMAP Diversity Plus: KF3CT Assay for urokinase plasminogen activator (uPA) Biomarker Activity (AID 2283075); details: primary human keratinocytes with fibroblasts; actives raise or lower the signal
Procedure, shortened: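 ELISA read-out of uPA 24 h after dosing human skin keratinocytes co-cultured with foreskin fibroblasts. Signal change fitted both ways relative to DMSO; sulforhodamine B on parallel cultures marks overt cytotoxicity.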

[16] = read-out: CD40, CD40 (gene 958); experiment: BSK_LPS_CD40: BioMAP Diversity Plus: LPS Assay for CD40 Biomarker Activity (AID 2283076); details: primary human HUVEC with PBMC; actives raise or lower the signal
Procedure, shortened: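 Primary human umbilical vein endothelial cells co-cultured with peripheral blood mononuclear cells, LPS-stimulated, were dosed with chemical and read 24 h later. CD40 levels were measured by ELISA and fitted bidirectionally against DMSO as negative control and baseline.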

[17] = read-out: E-selectin (Homo sapiens) (UniProt P16581); experiment: BSK_LPS_Eselectin: BioMAP Diversity Plus: LPS Assay for Eselectin Biomarker Activity (AID 2283077); details: primary human HUVEC with PBMC; actives raise or lower the signal
Procedure, shortened: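 Human umbilical vein endothelial cells co-cultured with peripheral blood mononuclear cells under LPS stimulation; E-selectin measured by ELISA 24 h after chemical dosing. Activity fitted bidirectionally against DMSO as negative control and baseline.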

[18] = read-out: Interleukin-8 (IL8), CXCL8 (gene 3576); experiment: BSK_LPS_IL8: BioMAP Diversity Plus: LPS Assay for Interleukin-8 (IL8) Biomarker Activity (AID 2283078); details: primary human HUVEC with PBMC; actives raise or lower the signal
Procedure, shortened: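 Human umbilical vein endothelial cells co-cultured with PBMC were stimulated with LPS; IL-8 levels were measured by ELISA 24 h after chemical dosing. Activity was fitted bidirectionally against DMSO as negative control and baseline.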

[19] = BSK_LPS_SRB: Viability Assessment in the BioMAP Diversity Plus: LPS Assay (AID 2283079); details: primary human HUVEC with PBMC;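 also: total protein by sulforhodamine B absorbance as a cytotoxicity measure; measured one day after compound addition; fitted in both directions against DMSO so loss or gain of signal counts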
Procedure, shortened: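 Human umbilical vein endothelial cells co-cultured with PBMC (LPS system) were dosed for 24 h. Total protein was stained with 0.1% sulforhodamine B after 10% TCA fixation, read at 560 nm, and fitted bidirectionally against DMSO baseline.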

[20] = read-out: Interleukin-1 alpha (IL1a), IL1A (gene 3552); experiment: BSK_LPS_IL1a: BioMAP Diversity Plus: LPS Assay for Interleukin-1 alpha (IL1a) Biomarker Activity (AID 2283080); details: primary human HUVEC with PBMC; actives raise or lower the signal
Procedure, shortened: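 Human umbilical vein endothelial cells co-cultured with peripheral blood mononuclear cells were LPS-stimulated and exposed to test chemicals for 24 h. IL-1 alpha was quantified by ELISA, with bidirectional curve fitting against DMSO as the negative control and baseline.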

Measured: AC50

Sequence of E-selectin (Homo sapiens) (P16581 whole entry, looked up): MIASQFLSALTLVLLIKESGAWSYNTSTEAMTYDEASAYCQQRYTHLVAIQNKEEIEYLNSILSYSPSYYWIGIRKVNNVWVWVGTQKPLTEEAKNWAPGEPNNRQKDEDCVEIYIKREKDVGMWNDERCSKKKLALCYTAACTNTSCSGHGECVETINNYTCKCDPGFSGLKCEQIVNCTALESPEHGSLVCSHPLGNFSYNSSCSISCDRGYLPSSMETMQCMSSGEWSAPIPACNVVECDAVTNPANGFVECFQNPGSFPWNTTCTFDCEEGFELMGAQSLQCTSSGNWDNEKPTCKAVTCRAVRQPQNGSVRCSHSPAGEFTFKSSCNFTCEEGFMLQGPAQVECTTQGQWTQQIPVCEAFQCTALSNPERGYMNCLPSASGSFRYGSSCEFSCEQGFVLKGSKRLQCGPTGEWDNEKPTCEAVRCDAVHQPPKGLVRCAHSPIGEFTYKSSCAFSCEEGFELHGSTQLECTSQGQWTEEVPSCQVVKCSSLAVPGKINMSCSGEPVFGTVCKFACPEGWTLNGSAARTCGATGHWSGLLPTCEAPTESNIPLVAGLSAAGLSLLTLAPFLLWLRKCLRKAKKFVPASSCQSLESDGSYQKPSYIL

Nc1ccc(Cl)cc1N
inactive: [1] | [2] | [3] | [4] | [6] | [7] | [8] | [9] | [10] | [11] | [12] | [13] | [15] | [16] | [18] | [19] | [20]
active: [5] 9.2 µM | [14] 8.99 µM | [17] 4.45 µM

CC(C)(C)OOC(C)(C)CCC(C)(C)OOC(C)(C)C
inactive: [1] | [2] | [3] | [4] | [5] | [6] | [7] | [8] | [9] | [10] | [12] | [13] | [15] | [16] | [17] | [18] | [19] | [20]

[O-][Cl+]O
inactive: [1] | [2] | [3] | [4] | [5] | [6] | [7] | [8] | [9] | [10] | [12] | [15] | [16] | [17] | [18] | [19] | [20]
